Where a name gives a salt, the structure may show the parent alone. ± gives the standard deviation of the averaged measurements.

Among the data in the supplement of paper PMC6658780 are percent growth inhibition values, retold here.

For one assay, the system named is Escherichia coli ATCC BAA-2469. As to the kind of experiment: percent growth inhibition of drug + antibiotic vs DMSO control; higher = more growth inhibition. To be noted: antibiotic (0.125x MIC): ciprofloxacin; 7 µM. How it is done: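 Prestwick drugs tested at 20 uM and 7 uM with an antibiotic at 0.125x MIC (16 mg/L when MIC >128 mg/L) against E. coli ATCC BAA-2469 (NDM-1) in CAMHB, 384-well plates, duplicate runs. Percent growth inhibition was computed from OD600 (24 h minus 0 h) relative to DMSO wells. Drug + DMSO-only wells are also given. […]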
Take `NCC1(CC(=O)O)CCCCC1` [Gabapentin]: the percent growth inhibition turned out to be 4.43 ± 4.2%.
Same read-out and setting: for `O=C([O-])c1ccccc1-c1c2cc(Br)c(=O)cc-2oc2[c]([Hg+])c([O-])c(Br)cc12.[Na+].[Na+].[OH-]` [Merbromin] the value was 0.00817 ± 2.1%.

The assay is the same for the next values; noted with them: antibiotic (0.125x MIC): ciprofloxacin; 20 µM.
Take `NCC1(CC(=O)O)CCCCC1` [Gabapentin]: the percent growth inhibition came to 9.67 ± 14%.

The assay is the same for the next values; noted with them: antibiotic (0.125x MIC): gentamicin; 7 µM.
In the case of `O=C(CCCN1CCC2(CC1)C(=O)NCN2c1ccccc1)c1ccc(F)cc1` [Spiperone], the percent growth inhibition stood at 7.21 ± 1%.
For `C[C@]12CC[C@H](O)C[C@@H]1CC[C@@H]1[C@@H]2CC[C@]2(C)C(=O)CC[C@@H]12` [Epiandrosterone], the percent growth inhibition stood at 0.433 ± 1.2%.

Staying with this assay, now noted: antibiotic (0.125x MIC): meropenem; 7 µM.
For `NCC1(CC(=O)O)CCCCC1` [Gabapentin], the percent growth inhibition is -2.95 ± 1.7%.
Same read-out and setting: for `O=C([O-])c1ccccc1-c1c2cc(Br)c(=O)cc-2oc2[c]([Hg+])c([O-])c(Br)cc12.[Na+].[Na+].[OH-]` [Merbromin] the value was 0.439 ± 4%.

The same assay, now with this note: antibiotic (0.125x MIC): meropenem; 20 µM.
For the compound `CN1[C@@H]2CC[C@H]1C[C@@H](OC(=O)C(CO)c1ccccc1)C2` (some centres undefined) [Atropine sulfate monohydrate], the percent growth inhibition stood at 0.268 ± 1.2%.
On the same count and under the same terms, to `Oc1cc(Cl)ccc1Oc1ccc(Cl)cc1Cl` [Triclosan] belongs 97 ± 4.5%.
